Compound activity: PubChem, National Center for Advancing Translational Sciences (NCATS)
Shiga inhibitor: blocks Shiga toxin action in Vero cells | Vero cells, Shiga toxin protein synthesis inhibition reporter | inhibition, % at 38.7 µM | 290,000 tested, 9.2% active; in the data active = inhibition mostly above about 28%, no sharp cut-off; inactive = mostly below about 43%
Pf growth 96h: inhibits malaria parasite growth, 96 h; P. falciparum luciferase reporter growth, 96 h; Potency, µM (series often up to 28.7 µM), hits mostly inhibitors; 320,000 tested, 6.9% active
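Erythrocytes infected with luciferase-expressing P. falciparum were dispensed at 2% hematocrit and 0.05% parasitemia (final), then incubated with compounds 96 hours at 37 C in 5% CO2. Luminescence after detection reagent addition reported growth.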
Pf growth 48h: inhibits P. falciparum growth in the first generation, 48 h | P. falciparum luciferase growth in erythrocytes, 48 h | 310,000 tested, 5.9% active | Potency, µM (series often up to 28.7 µM), actives largely listed as inhibitors
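Read-out is firefly luciferase luminescence from an integrated reporter in P. falciparum, so falling signal marks reduced parasite growth. Infected erythrocytes were at 2% hematocrit and 0.1% parasitemia (final) in Albumax-supplemented RPMI 1640.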
Cycloheximide cs: affects cycloheximide protein synthesis inhibition readout, counter-screen | max response, % | 300,000 tested, 12% active | cell reporter, cycloheximide protein synthesis inhibition counterscreen; in the data active = max response mostly above about 13%, no sharp cut-off; inactive = mostly below about 14%; also: read at 38.3 µM for the half of the compounds with a filed dose
Numbers stand for hits; . = inactive; ? = inconclusive; / = not tested or not shown; + = active, no number; [ ] = another dose, or the depositor's remark. Rows were chosen to be rich in hits. Some 21% of all compounds tested hit in one or more screens of this group. Unless noted, calls follow the shape of the dose curve; as a rule, active = well fitted inhibition curve with a large enough effect; inconclusive = small, poorly fitted or top-dose-only effect, or another doubt; inactive = no such curve, though single readings can be large or run the other way.

SMILES	Shiga inhibitor	Pf growth 96h	Pf growth 48h	Cycloheximide cs
Cc1cccc2cc(C3CC(c4ccco4)=NN3S(C)(=O)=O)c(Cl)nc12 (configuration not stated)	.	?	?	.
C/C(=N\Nc1cccc([N+](=O)[O-])c1)c1cc2ccccc2o1	44	.	.	40
O=S(=O)(Cc1ccccc1)NCC1CCCN(Cc2ccc3nonc3c2)C1 (configuration not stated)	.	.	?	.
CCCN(CC(=O)Nc1ccccc1OC)C(=O)Cc1ccc2c(c1)CCC2	/	?	10.4µM	/
Cn1cc(-c2cccc(C(F)(F)F)c2)cc(C#N)c1=O	.	.	.	.
CN(C(=O)Cc1c(C(=O)O)n(C)c2ccccc12)c1cccc(C(F)(F)F)c1	.	.	.	.
O=C(Nc1ncc(S(=O)(=O)c2ccc([N+](=O)[O-])cc2)s1)c1cccnc1	.	?	?	.
CCN1CCN(c2nc3ccccc3nc2C(C#N)C(=O)OCc2ccccc2)CC1 (configuration not stated)	.	?	11.7µM	.
CCN(CC)CCOC(=O)c1ccc(NC(=O)CCNC(=O)Cn2ccc3ccccc3c2=O)cc1	.	12µM	.	.
CCCCCc1ccc(-c2cn(CC3CCCCC3)nn2)cc1	.	12µM	.	.
c1cncc(CNc2nc(-c3cccnc3)nc3ccccc23)c1	.	?	?	.
CCCCC1C(=O)N(c2ccccc2)N(c2ccccc2)C1=O	.	3.3µM	?	.
CCN(CC)CCNC(=O)c1ccc(NC(=O)Nc2cccc3ccccc23)cc1	.	9.3µM	13µM	.
O=C(N/N=C\c1cccs1)c1sccc1-n1cccc1	.	13µM	?	.
COCCNC(=O)c1onc(CSc2ccccc2)c1C(=O)NCCOC	/	.	.	/
O=C(CSCc1ccccc1)N=Nc1c(O)[nH]c2ccccc12	.	.	.	27.4
COc1ccc(Cn2c(C3CC3)nc3ccc(NC(=O)c4cccnc4)cc3c2=O)cc1	54	.	?	22
Fc1ccc(Nc2nc(-c3ccncc3)cs2)cc1	80.0	.	.	38.8
CC(C)(C)C1CCC(OC(=O)c2ccncc2)CC1 (configuration not stated)	.	.[5.75 µM]	12µM	.
COc1ccc([C@@H]2[C@@H]3C(=O)N(C(C)(C)C)C(=O)[C@@H]3[C@]3(CC(C)C)C(=O)N(c4ccccc4)C(=O)N23)cc1	.	?	?	16
O=C1CCC(C(=O)N2CCCC(Nc3ccc(F)cc3)C2)=NN1 (configuration not stated)	.	.	.	.
COc1ccc(C(=O)Nc2ccc(C(=O)OCC(=O)c3cccc4ccccc34)cc2)cc1	.	13.1µM	?	.
O=C(CCCN1C(=O)C2CC=CCC2C1=O)Nc1ccccc1Cl (configuration not stated)	.	.	.	.
CCNC(=O)C1CCCN1C(=O)C(CCCN=C(N)N)NC(=O)C(CC(C)C)NC(=O)C(Cc1cn(Cc2ccccc2)cn1)NC(=O)C(Cc1ccc(O)cc1)NC(=O)C(CO)NC(=O)C(Cc1c[nH]c2ccccc12)NC(=O)C(Cc1cnc[nH]1)NC(=O)C1CCC(=O)N1 (configuration not stated)	.	.	.	.
C/C(=N/OCO/N=C(\C)c1ccccc1F)c1ccccc1F	.	1.7µM	.	.
SMILES	Shiga inhibitor	Pf growth 96h	Pf growth 48h	Cycloheximide cs
Cc1cccc(OCC(=O)NCc2cc(C)nc3ccccc23)c1	.	9.3µM	.	.
C(=N\Nc1ccccn1)/c1ccc2c(c1)OCCO2	33	.	.	35
CCOc1ccccc1-c1nc(-c2cc3ccc(C)cc3[nH]c2=O)no1	.	.	9.3µM	.
CC(C)C(NS(=O)(=O)c1cccc2nsnc12)C(=O)NC1CCCCC1C (configuration not stated)	.	?	.	.
COc1cc(C(=O)Nc2cc(C(F)(F)F)ccc2N2CCOCC2)ccc1OCC(=O)N1CCOCC1	/	.	?	/
COc1ccc(C(=O)Nc2ccc(S(=O)(=O)N3CCCC3)cc2)cc1[N+](=O)[O-]	.	?	?	.
Cc1nc2ccccc2nc(C)c1=NOCc1ccccc1Cl	86	?	?	39
CCOC(=O)c1cnc(-n2nc(C)cc2C)nc1NNc1nc(C)cc(C)n1	.	2.94µM	0.586µM	.
CSc1ccccc1OCc1cc(C(=O)NCC(C)(C)N2CCOCC2)no1	.	?	?	.
O=C(CSc1nnc(CNC(=O)c2ccco2)o1)Nc1cccc(Cl)c1	.	5.9µM	.	.
O=C(CN(C(=O)c1csnn1)c1cccc2c1CCCC2)NCc1ccccc1	.	.	.	.
CCOC(=O)C1CCN(c2c(NCCCN3CCCCC3)c(=O)c2=O)CC1	.	.	.	.
COc1ccc(-c2noc(CN(C)C(=O)CCN3C(=O)[C@H]4CC=CC[C@H]4C3=O)n2)cc1	.	?	?	.
CC(=O)c1cccc(Nc2c([N+](=O)[O-])c(=O)oc3ccccc23)c1	.	?	.	.
COc1ccccc1NS(=O)(=O)c1cccc(C(=O)N/N=C/c2ccc([N+](=O)[O-])o2)c1	/	1.7µM	1.9µM	/
C=CCC(C(=O)NC(C)c1ccccc1)C(=O)NC(C)c1ccccc1 (configuration not stated)	.	.	.	.
O=C(CSc1nnc(CNC(=O)c2c(F)cccc2F)o1)NCc1ccco1	.	.	.	.
O=C(CC1(CC2=NS(=O)(=O)c3ccccc3N2)CCCC1)NCCc1ccccc1	.	.	?	8.5
COc1ccccc1C(CNC(=O)c1cccc(NS(=O)(=O)c2ccc(C)c(F)c2)c1)N1CCCC1 (configuration not stated)	/	11.7µM	13.1µM	/
COc1ccccc1CNC(=O)[C@H](C)NC(=O)C1CCN(C(=O)[C@@H](N)C(C)C)CC1	.	.	.	.
CC1CCc2sc3c(c2C1)c(=O)n(CC(=O)O)c(=O)n3Cc1ccc(Cl)cc1 (configuration not stated)	.	.	.	.
COc1ccc(NC(=O)c2ccc(NC(=O)CSc3nc(N)cc(=O)[nH]3)cc2)cc1	/	.	.	/
CCOC(=O)c1cnc(-n2nc(C)cc2C)nc1N(CC)CC	.	/	11.7µM	.
O=C(NC(=S)Nc1ccccc1)c1cc(-c2ccccc2)nc2ccccc12	.	10.4µM	?	.
CCOC(=O)N1CCC(NC(=O)CCc2c(C)nc3c(c(C)nn3C(C)(C)C)c2C)CC1	.	.	12µM	.
SMILES	Shiga inhibitor	Pf growth 96h	Pf growth 48h	Cycloheximide cs
CN1CCSc2ccc(C(=O)Nc3cccc(F)c3)cc21	52.7	.	.	55.2
CCN(C(=O)COC(=O)c1nc(Cl)ccc1Cl)C1CCS(=O)(=O)C1 (configuration not stated)	/	.	.	/
Cc1ccccc1C1=NCC(=O)N(CC(=O)N2CCCCC2)c2sc(C)c(C)c21	.	13µM	?	.
Cc1csc(NC(=O)CSc2nnc(-c3ccc(S(=O)(=O)N4CCCC4)cc3)o2)n1	.	/	5.86µM	.
Cc1ccc(CS(=O)(=O)c2ncc(Cl)c(C(=O)Nc3nnc(C(C)C)s3)n2)cc1	75	?	.	52
Nc1ccccc1C(=O)N1CCc2ccccc21	69	?	.	26
O=C(NCCOc1ccccc1)C(=O)NCC1CCCO1 (configuration not stated)	37	.	.	12
COc1ccc(C(=O)NCc2nnc(SCC(=O)c3ccc(F)cc3)n2C)cc1OC	/	?	.	/
CC(C)Oc1ccccc1/C=N/NC(=O)C1CCCC1	.	2.6µM	.	.
C=CCN1C(=O)C(CCCC)NC1=S (configuration not stated)	.	.	.	.
O=C(OCC(=O)N1CCc2ccccc21)c1cccnc1	45	/	.	33
Cc1cccc(NC(=O)COc2ccc(Br)cc2)n1	72	.	.	62
Cc1ccc(N=C(NOCc2ccc(Cl)cc2Cl)c2nonc2N)c(C)c1	.	12µM	/	.
O=C(Nc1ccccc1N1CCOCC1)c1ccc(N2CCOCC2)c([N+](=O)[O-])c1	.	?	?	.
Cc1ccc(-c2nc3ncccc3o2)cc1NC(=O)c1cc2ccccc2o1	.	.	/	.
Cc1cc(NC(=O)CSc2nnc(-c3c[nH]c4ccccc34)n2C)no1	.	.	.	.
Cc1cc(C)n(-c2ccc(C(=O)Oc3ccc4c(c3)OCO4)cc2)n1	32	.	.	18
CCOc1ccc(OCCC(=O)OCC(=O)NC(C)c2ccccc2)cc1 (configuration not stated)	/	.	.	/
